# Experimental data reported in PubChem BioAssay (NCATS).
# Records with an inconclusive call do not appear. Values without a mark were called inactive. The source made the active and inactive calls. The call rests on the fitted dose curve; in most records, active means well fitted inhibition curve with a large enough effect; inconclusive means small, poorly fitted or top-dose-only effect; inactive means flat fitted curve, though single readings scatter.
# Test system: HEK293
# Test: Cytotoxic Profiling of Annotated Libraries Using Quantitative High-Throughput Screening (AID 1296008); further: nearly all actives have a fitted effect of over 60% in size
# Details: Five cell lines viability, CellTiter-Glo ATP luminescence, 48-72 h; max response: stronger effect = lower value
# Description: Cell-based phenotypic screening is a commonly used approach to discover biological pathways, novel drug targets, chemical probes and high-quality hit-to-lead molecules. Many hits identified from high-throughput screening campaign are ruled out through a series of follow-up potency, selectivity/specificity, and cytotoxicity assays. Prioritization of molecules with little or no cytotoxicity for a more in-depth downstream evaluation influence the future direction of projects, so cytotoxicity profiling of the screening libraries at early stage is essential for increasing the likelihood of candidate success. […] For the annotated library, we also examined the primary targets and mechanistic pathways regularly associated with cell death. To our knowledge, this is the first study to use high-throughput screening to profile large libraries for cytotoxicity assessment in both normal and cancer cell lines. In summary, the results generated here constitutes a valuable resource for the scientific community and provides insight on identifying cytotoxic compounds with particular mechanisms of action, and prioritizing compounds with suitable cytotoxicity profile for further evaluation.
# A pintool (Kalypsys) was used to transfer 23 nL of compound solution to the 1536-well assay plates. After 48 or 72 hr incubation at 37 degree Celsius, 5% CO2 and 95% humidity, 2.5 uL of CellTiter-Glo (Promega) was dispensed into each well using a dispenser (Aspect Automation, St. Paul, MN) with solenoid valves (Lee Valves, Westbrook CT). Plates were left at room temperature for 10 min before imaging the ATP-coupled luminescence using a ViewLux microplate imager (PerkinElmer, Waltham, MA).
# On the % scale 0 is the no-effect control and ±100 the full control effect; potency means the concentration at half of the fitted maximal effect.
Structure (SMILES),max response,Potency,outcome
CCOC(=O)NC(O)C(Cl)(Cl)Cl (stereo not given),-1.01%,,
COc1cc(CC(C)N)c(OC)cc1Br (stereo not given),,14.2 µM (active),
CC[C@]1(O)CC[C@H]2[C@@H]3CCC4=CCCC[C@@H]4[C@H]3CC[C@@]21C,-119%,,
COc1cc(C[C@@H](C)N)c(OC)cc1C,-43.2%,,
CN(C)CCc1c[nH]c2cccc(O)c12,-13.6%,,
COc1ccc(OC)c(CC(C)N)c1 (stereo not given),-0.178%,,
C[C@H]1CNCCc2ccc(Cl)cc21,,,inactive
CCN1CCCC1CNC(=O)C(O)(c1ccccc1)c1ccccc1 (stereo not given),,,inactive
CCC(OC(C)=O)C(CC(C)NC)(c1ccccc1)c1ccccc1 (stereo not given),,31 µM (active),
COc1ccc2[nH]cc(CCN(C(C)C)C(C)C)c2c1,-7.74%,,
O=C(N[C@H]1N=C(c2ccccc2F)c2cccc3c2N(CC3)C1=O)c1cc2ccccc2[nH]1,-7.34%,,
Nc1ccc(Cl)cc1C(=O)c1ccccc1F,-6.5%,,
O=C(CBr)Nc1ccc(Cl)cc1C(=O)c1ccccc1F,-0.335%,,
CC(C)C(Br)C(=O)NC(N)=O (stereo not given),2.09%,,
CCN(CC)C(C)C(=O)c1ccccc1 (stereo not given),-27.4%,,
CNC(=O)NC(O)C(Cl)(Cl)Cl (stereo not given),2.62%,,
CCS(=O)(=O)C(C)(C)S(=O)(=O)CC,1.49%,,
C[C@@H]1CC[C@H]2[C@@H](C)C(=O)O[C@@H]3O[C@@]4(C)CC[C@@H]1[C@]32OO4,,2.37 µM (active),
CC(Cc1ccccc1)NCCCCl (stereo not given),0.613%,,
COc1cc(N)c(Cl)cc1C(=O)NC1CN2CCC1CC2 (stereo not given),-0.75%,,

Structure (SMILES),max response,Potency,outcome
CC1Sc2c(C(=O)O)c(=O)c3cc(F)c(N4CCNCC4)cc3n21 (stereo not given),4.19%,,
COCC(=O)N(c1c(C)cccc1C)C(C)C(=O)OC (stereo not given),-19.3%,,
CC(CC(C#N)(c1ccccc1)c1ccccc1)N(C)C (stereo not given),,24.3 µM (active),
CCO[C@H]1O[C@@H]2OC3(C)CC[C@H]4[C@H](C)CC[C@@H]([C@H]1C)[C@@]24OO3,,5.96 µM (active),
Cc1nnc2n1-c1sc(CCc3ccc(CC(C)C)cc3)cc1C(c1ccccc1Cl)=NC2C (stereo not given),,7.5 µM (active),
CNC(C)Cc1ccc2c(c1)OCO2 (stereo not given),-3.37%,,
CCC(=O)C(CCN(C)C)(c1ccccc1)c1ccccc1,-18.5%,,
O=c1n(Cl)c(=O)n(Cl)c(=O)n1Cl,-82.7%,,
Oc1c(Br)cc(Br)cc1Br,2.8%,,
C[C@]12CC[C@H]3[C@@H](CC=C4C[C@@H](O)CC[C@@]43C)[C@@H]1CC[C@@H]2O,-6.75%,,
CN(C)C(=S)SSC(=S)N(C)C,,0.944 µM (active),
CCOC(=O)NC(C)(C)Cc1ccc(Cl)cc1,,,inactive
Cc1ccc([N+](=O)[O-])[c]2c1[O][Hg]2,,1.06 µM (active),
C1CN2CCC1CC2,1.2%,,
COc1ccc(C(=O)N2CCCC2=O)cc1,,,inactive
COP(=S)(OC)Oc1ccc(S(N)(=O)=O)cc1,-8.17%,,
C[C@]12CC[C@H]3[C@@H](CCC4=CC(=O)CC[C@@]43C)[C@@H]1CC[C@@H]2C(=O)O,-4.71%,,
ClC1=C(Cl)C2(Cl)C(CBr)CC1(Cl)C2(Cl)Cl (stereo not given),,,inactive
CCCCC1C(=O)NC(=O)N(C2CCCCC2)C1=O (stereo not given),0.515%,,
CC(C(O)c1ccccc1)N(C)C/C=C/c1ccccc1 (stereo not given),-9.94%,,
